# Screens from PubChem.
# Shown is part of a subset that was picked to be rich in hits.
# nsP2pro inh: Primary qHTS for inhibitors of NSP2Pro chikungunya virus (CHIKV); Polyprotein P1234 (Chikungunya virus (strain S27-African prototype)), Q8JUX6; Potency, µM (titrated, usually from 24.9 µM), for the others: at the highest dose activity change, negative = inhibition, hits mostly inhibitors; AID 1964107, 2024; FRET peptide cleavage, nsP2pro, fluorescence 1 h; 1.1% of 31,000 active; also: nearly all actives have a fitted effect of over 60% in size
#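 FRET cleavage of 2.5 uM peptide 2 by 150 nM CHIKV protease domain at pH 8.0 (Tris, Tween 20). Compounds at 7 concentrations (up to 25 uM) preincubated 15 min. Fluorescence read after 1 h at room temperature.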
# nsP2 cell sec: Secondary cell base assay for inhibitors of NSP2Pro Chikungunya virus (CHIKV) | cell-based CHIKV nsP2 protease reporter assay | Potency, µM (top dose mostly 51.1 µM), for the others: top-dose activity change, negative = inhibition, usual class: inhibitors | shares compounds with nsP2pro inh | 10% of 450 active | AID 1964100, 2024; also: nearly all actives have a fitted effect of over 70% in size
# CHIKV NSP2 FL: Selectivity profile for inhibitors of NSP2Pro chikungunya virus (CHIKV): Full length NSP2 enzyme counterscreen (CHIKV-NSP2) | Potency, µM (titrated, usually from 50.7 µM), for the others: at the highest dose activity change, negative = inhibition, most hits filed as inhibitors | shares compounds with nsP2pro inh | Full-length CHIKV NSP2 protease enzymatic counterscreen | AID 1964101, 2024 | 39% of 410 active; also: nearly all actives have a fitted effect of over 65% in size
# Furin counter: Selectivity profile for inhibitors of NSP2Pro chikungunya virus (CHIKV): Human furin counterscreen. shares compounds with nsP2pro inh. Recombinant human furin enzymatic counterscreen, fluorogenic substrate. Potency, µM (titrated, usually from 50.6 µM), for inactives: at the highest dose activity change, negative = inhibition, actives largely listed as inhibitors. 6% of 410 active
# Target sequence (P09958 whole entry, looked up): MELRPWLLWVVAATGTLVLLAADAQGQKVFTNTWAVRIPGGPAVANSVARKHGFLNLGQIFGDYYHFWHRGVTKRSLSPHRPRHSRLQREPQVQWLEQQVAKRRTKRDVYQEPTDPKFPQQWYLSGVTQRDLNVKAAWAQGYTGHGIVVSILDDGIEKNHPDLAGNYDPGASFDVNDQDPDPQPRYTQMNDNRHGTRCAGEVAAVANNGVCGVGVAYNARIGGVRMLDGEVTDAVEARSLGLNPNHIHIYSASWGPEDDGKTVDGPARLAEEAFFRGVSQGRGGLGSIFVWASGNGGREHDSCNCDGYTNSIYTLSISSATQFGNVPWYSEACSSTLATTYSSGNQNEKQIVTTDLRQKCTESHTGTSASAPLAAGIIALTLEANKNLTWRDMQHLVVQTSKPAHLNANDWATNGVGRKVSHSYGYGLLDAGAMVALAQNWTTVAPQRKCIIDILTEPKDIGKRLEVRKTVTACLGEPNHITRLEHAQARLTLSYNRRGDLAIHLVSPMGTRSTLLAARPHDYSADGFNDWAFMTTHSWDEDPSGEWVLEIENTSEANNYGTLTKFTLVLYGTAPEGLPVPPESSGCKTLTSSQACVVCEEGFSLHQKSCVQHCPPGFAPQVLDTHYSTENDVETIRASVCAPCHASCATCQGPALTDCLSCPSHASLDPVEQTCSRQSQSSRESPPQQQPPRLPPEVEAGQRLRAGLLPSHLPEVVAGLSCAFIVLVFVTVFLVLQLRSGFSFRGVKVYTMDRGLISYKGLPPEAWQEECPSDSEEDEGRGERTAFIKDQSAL
# nsP2 NS23 pep: Selectivity profile for inhibitors of NSP2Pro chikungunya virus (CHIKV): Endogenous NS2/3 peptide Counterscreen. shares compounds with nsP2pro inh. Purified CHIKV nsP2 protease, endogenous NS2/3 peptide cleavage. Potency, µM (highest dose often 51 µM), without a hit: at the top dose activity change, negative = inhibition, usual class: inhibitors. 34% of 410 active; also: nearly all actives have a fitted effect of over 55% in size
# Papain counter: Selectivity profile for inhibitors of NSP2Pro chikungunya virus (CHIKV): Papain Counterscreen | shares compounds with nsP2pro inh | purified papain protease activity, enzymatic inhibition | Potency, µM (highest dose often 51 µM), for inactives: at the highest dose activity change, negative = inhibition, hits mostly inhibitors | 5% of 410 active | AID 1964104, 2024
# nsP2pro confirm: Confirmatory qHTS for inhibitors of NSP2Pro chikungunya virus (CHIKV) | shares compounds with nsP2pro inh | CHIKV nsP2 protease enzymatic activity, qHTS | Potency, µM (doses to about 25.5 µM), inactives show at the top dose activity change, negative = inhibition, hits mostly inhibitors | 43% of 410 active; also: nearly all actives have a fitted effect of over 75% in size
# HCV NS3 counter: Selectivity profile for inhibitors of NSP2Pro chikungunya virus (CHIKV): NS34A-HCV Counterscreen. AID 1964106, 2024. 20% of 410 active. HCV NS3/4A protease biochemical counterscreen. Potency, µM (highest dose often 50.9 µM), usual class: inhibitors. shares compounds with nsP2pro inh; also: nearly all actives have a fitted effect of over 55% in size
# Starred values were filed as active, the others as inactive; i = inactive; ? = inconclusive; ! = a repeat was not active; [ ] = dose if it differs, or a comment. Calls follow the shape of the full dose curve. % is scaled to controls: 0 for no effect and ±100 for the full control effect; potency is read from the fitted curve at half-maximal effect.
SMILES,nsP2pro inh,others
NS(=O)(=O)C#Cc1ccccc1,7.9µM*,nsP2 cell sec=?;CHIKV NSP2 FL=13µM*;Furin counter=-7%;nsP2 NS23 pep=?;Papain counter=-7%;nsP2pro confirm=6.3µM*;HCV NS3 counter=i
CC[C@@]1(O)C[C@H](O[C@H]2C[C@H](N(C)C)[C@H](O[C@H]3C[C@H](O)[C@H](O[C@H]4CCC(=O)[C@H](C)O4)[C@H](C)O3)[C@H](C)O2)c2c(cc3c(c2O)C(=O)c2c(O)cccc2C3=O)[C@@H]1C(=O)OC,?,nsP2 cell sec=-17%;CHIKV NSP2 FL=?;Furin counter=-10%;nsP2 NS23 pep=?;Papain counter=-20%;nsP2pro confirm=?;HCV NS3 counter=i
COc1ccc2nc(-c3cccc(OCc4ccccc4)c3)sc2c1,-5%,
CC1(C)[C@H](C=C(Cl)Cl)[C@@H]1C(=O)OCc1c(F)c(F)cc(F)c1F,-4%,
CC(C)n1nc(-c2ccc(NC(=O)Nc3cccc(C(F)(F)F)c3)cc2)c2c(N)ncnc21,-4%,
O=C(Nc1cccc(Cl)c1)c1cc(-c2ccc[nH]2)n[nH]1,11%,
O=C(NCC1CCC(=O)N(Cc2ccccc2)CC1)C1CCCCC1 (configuration not stated),i,
COc1ccc(Nc2ccc3c(n2)CN(Cc2ccccc2F)C(=O)CO3)cc1,-2%[39.2 µM],
S=C(Nc1cc(Cl)ccn1)N1CCN(c2cccc(Cl)c2Cl)CC1,i,
CN(C)C1(CNC(=O)c2ccc(OC3CCN(C(=O)C4CC4)CC3)cc2)CCCCC1,?,nsP2 cell sec=-10%;CHIKV NSP2 FL=4%;Furin counter=-1%;nsP2 NS23 pep=?;Papain counter=-2%;nsP2pro confirm=16%;HCV NS3 counter=i
C=C1CCC2C(C)(C(=O)O)CCCC2(C)C1CCC(C)CC(=O)O (configuration not stated),65%,
O=C(Nc1ccc(Cl)cc1)N1CCC(c2ccccc2)C1 (configuration not stated),-10%,
Cc1ccsc1CN1CCc2nc(N3CCN(c4ccccc4F)CC3)ncc2C1,-20%,
COc1ccc(Cl)cc1NC(=O)CCC1CCCN(C(=O)c2ccnn2C)C1 (configuration not stated),i,
CC(C)Nc1cccnc1N1CCN(C(=O)c2cc3cc(NS(C)(=O)=O)ccc3[nH]2)CC1,1.8µM*!,nsP2 cell sec=-1%;CHIKV NSP2 FL=?;Furin counter=-6%;nsP2 NS23 pep=?;Papain counter=-2%;nsP2pro confirm=?;HCV NS3 counter=i
O=C(O)C1=C(CSc2nnnn2CS(=O)(=O)O)CS[C@@H]2[C@@H](NC(=O)[C@H](O)c3ccccc3)C(=O)N12,-23%,
O=C(Nc1nc(-c2ccccc2)cs1)c1ccncc1NS(=O)(=O)c1ccc2c(c1)CCC2,i,
CCCCCCCCCCCCCCCCCCCC(=O)O,?,nsP2 cell sec=-23%;CHIKV NSP2 FL=4.1µM*;Furin counter=-5%;nsP2 NS23 pep=-19%;Papain counter=21µM*;nsP2pro confirm=2.8µM*;HCV NS3 counter=i
C[N+]1(C)[C@@H]2CC(OC(=O)C(O)(c3cccs3)c3cccs3)C[C@H]1[C@H]1O[C@@H]12 (some centres not stated),-3%,
Cc1ccc(OCCC2CCN(C(=O)c3cc(CN4CCOCC4)on3)C2)cc1 (configuration not stated),2%,
C/C(=N\N=C(N)N)c1cc(NC(=O)CCCCCCCCC(=O)Nc2cc(/C(C)=N/N=C(N)N)cc(/C(C)=N/N=C(N)N)c2)cc(/C(C)=N/N=C(N)N)c1,5.6µM*,nsP2 cell sec=71%;CHIKV NSP2 FL=13µM*;Furin counter=12µM*;nsP2 NS23 pep=13µM*;Papain counter=-17%;nsP2pro confirm=6.3µM*;HCV NS3 counter=12µM*
Nc1ncnc2c1ncn2C1O[C@H](COP(=O)(O)OP(=O)(O)OP(=O)(O)O)[C@@H](O)[C@H]1O (some centres not stated),-17%,
CCc1ccc(NCc2cc3cc4c(cc3n(CC(=O)Nc3ccc(Cl)cc3)c2=O)OCO4)cc1,?,nsP2 cell sec=-1%
CN(Cc1ccccc1)C(=O)[C@H]1C[C@@H](O)[C@H](O)[C@@H]2N=C(Nc3ccc(-n4cccn4)cc3)S[C@@H]21,i,
CS(=O)(=O)Nc1ccc(OCC(=O)N2CCN(c3ccc(F)cc3)CC2)nc1,-15%,
SMILES,nsP2pro inh,others
CCOc1ccc(NC(=O)c2nc(S(=O)(=O)Cc3ccccc3)ncc2Cl)cc1,145%,
c1ccc(CN2CCc3[nH]cnc3C2c2ccc(-c3ccccn3)cc2)nc1 (configuration not stated),i,
Nc1cc(F)ccc1NC(=O)c1ccc(CNC(=O)/C=C/c2cccnc2)cc1,-17%,
CNc1nc(C#N)c(-c2cccc3ccccc23)o1,-4%,
COc1ccc(C(=O)N2CC(CO)C3(CCNCC3)C2)cc1 (configuration not stated),-4%,
Cc1ccc(C)c(NC(=O)Cn2c(=O)ccc3cc(S(=O)(=O)N4CCCC4)ccc32)c1,-20%,
Cc1cc(C)nc(NC(=S)N2CCN(c3ccncc3)CC2)c1,-3%,
Cc1nc(C2CCCN2Cc2ccc(-c3ccn[nH]3)o2)cs1 (configuration not stated),8.9µM*,nsP2 cell sec=14%;CHIKV NSP2 FL=?;Furin counter=-3%;nsP2 NS23 pep=?;Papain counter=-6%;nsP2pro confirm=?;HCV NS3 counter=?
COc1cccc(-c2noc(CN3CCC(c4nc(-c5cccn5C)no4)C3)n2)c1OC (configuration not stated),-13%,
Cc1ccc(CNc2ccccc2C(=O)Nc2nc(-c3ccccc3)cs2)cc1,-10%,
Cc1noc([C@@H]2CN(C(=O)c3cc(C4CC4)[nH]n3)C[C@H]2C(N)=O)n1,-14%,
c1c[nH]c(CNc2ncnc3ccc(-c4ccoc4)cc23)n1,-1%,
Cc1cc(-c2nnc3n2CCCCC3)c(C)n1-c1ccc(C#N)cc1,i,
O[C@@H]1[C@@H](O)[C@@H](O)OC[C@@H]1O,-11%[78.4 µM],
C=CCNc1oc(-c2cccc3ccccc23)nc1C#N,3%,
